Experiment [1] deals with Nuclear receptor coactivator 3 (Homo sapiens) (UniProt Q9Y6Q9). Briefly: NCOA3 GAL4-fusion reporter inhibition – cell-based, luminescence, quadruplicate, confirmation (AID 588792;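 active = mean inhibition over 43.08%, the solvent-only control mean plus 3 SD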;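 also: 0% = DMSO treated cells and 100% = gossypol at 36 µM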). To be noted: HEK293 GAL4-SRC3 luciferase reporter, at 3.6 µM, hits give high values. In general terms: Reporter assays use an easily measured gene product as a stand-in for the process of interest.

The subject of experiment [2] is transactivating tegument protein VP16 (Human herpesvirus 1), Gal4-VP16 luciferase reporter. Briefly: repression of VP16-driven luciferase reporter – cell-based, luminescence, high throughput, counter-screen for SRC3 inhibitor project (AID 588794; in the data active = inhibition above about 30%). To be noted: mammalian cells, at 3.6 µM, hits give high values.
The target in experiment [3] is Nuclear receptor coactivator 1 (Homo sapiens) (UniProt Q15788). Briefly: NCOA1 GAL4-fusion reporter inhibition – cell-based, luminescence, quadruplicate, confirmation (AID 588820;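 active = mean inhibition above 46.68%, the untreated control wells mean plus 3 SD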;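 also: 0% = DMSO wells and 100% = gossypol 36 µM treated wells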). To be noted: HEK293 GAL4-SRC1 luciferase reporter, at 3.6 µM, hits give high values.
Experiment [4] in a line: repression of VP16-driven luciferase reporter – cell-based, luminescence, high throughput, counter-screen for SRC1 inhibitor project (AID 588824; in the data active = inhibition above about 25%). To be noted: cell-based VP16 transactivation luciferase luminescence; at 3.6 µM; hits give high values.
Experiment [5] is described as follows: StAR promoter reporter inhibitors, counter-screen for LRH-1 inverse agonist project, cell-based, luminescence, high throughput (AID 651611; in the data active = inhibition above about 28%). To be noted: StAR promoter luciferase reporter counterscreen, at 3.6 µM, hits give high values.
Experiment [6] has as its target Nuclear receptor subfamily 5 group A member 2 (Homo sapiens) (UniProt O00482). As to the kind of experiment: NR5A2 activity suppression in reporter cells – cell-based, luminescence, confirmation (AID 651613; in the data active = inhibition above about 42%;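 also: HEK293T cells co-transfected with LRH-1 and StAR promoter luciferase reporter; 0% = vehicle wells and 100% = parental cells lacking receptor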). The conditions noted are these: cell-based LRH-1 luciferase reporter, inverse agonism; at 3.6 µM; hits give high values.
Experiment [7] concerns the target Steroidogenic factor 1 (Homo sapiens) (UniProt Q13285). As to the kind of experiment: inverse agonism at SF1 nuclear receptor – cell-based, luminescence, high throughput, counter-screen for LRH-1 inverse agonist project (AID 651614).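 Also: cells cotransfected with StAR promoter reporter and SF1 expression vector; 0% = vehicle on cells with receptor and 100% = vehicle on cells lacking receptor.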 The conditions noted are these: cell-based SF1 luciferase reporter, at 3.6 µM, hits give high values. (In general: The purpose of a counterscreen is to sort out artefacts and off-target activity.)

Experiment [8] can be described thus: compounds suppressing VP16-driven luciferase signal – cell-based, luminescence, high throughput, counter-screen for LRH-1 inverse agonist project (AID 651615; in the data active = inhibition above about 33%). To be noted: Gal4-VP16 luciferase reporter cells, at 3.6 µM, hits give high values.
Experiment [9] relates to transactivating tegument protein VP16 (Human herpesvirus 1). Briefly: compounds suppressing VP16-driven luciferase signal – cell-based, luminescence, single concentration, counter-screen for SRC2 inhibitor project (AID 652007; in the data active = inhibition above about 36%). To be noted: cell-based VP16 transactivation luciferase reporter, at 8.9 µM, hits give high values.
Experiment [10] deals with Nuclear receptor coactivator 2 (Homo sapiens) (UniProt Q15596). As to the kind of experiment: inhibition of GAL4-SRC2 driven luciferase expression – cell-based, luminescence, HEK293, triplicate, confirmation (AID 652008;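 active = mean inhibition above 46.5%, the solvent-only control mean plus 3 SD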;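 also: 0% = DMSO-treated cells and 100% = Gossypol at 36 µM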). The conditions noted are these: HEK293 GAL4-SRC2 luciferase reporter, at 8.9 µM, hits give high values.

Values without a mark were called inactive. The source made the active and inactive calls. Rule as the data show it, unless noted: active = inhibition above about 44%; inactive = the rest.

As usually defined, the inhibition is the relative decrease from the control value, in per cent.

Sequence of Nuclear receptor coactivator 1 (Homo sapiens) (Q15788 whole entry, looked up, the tested form may be a part): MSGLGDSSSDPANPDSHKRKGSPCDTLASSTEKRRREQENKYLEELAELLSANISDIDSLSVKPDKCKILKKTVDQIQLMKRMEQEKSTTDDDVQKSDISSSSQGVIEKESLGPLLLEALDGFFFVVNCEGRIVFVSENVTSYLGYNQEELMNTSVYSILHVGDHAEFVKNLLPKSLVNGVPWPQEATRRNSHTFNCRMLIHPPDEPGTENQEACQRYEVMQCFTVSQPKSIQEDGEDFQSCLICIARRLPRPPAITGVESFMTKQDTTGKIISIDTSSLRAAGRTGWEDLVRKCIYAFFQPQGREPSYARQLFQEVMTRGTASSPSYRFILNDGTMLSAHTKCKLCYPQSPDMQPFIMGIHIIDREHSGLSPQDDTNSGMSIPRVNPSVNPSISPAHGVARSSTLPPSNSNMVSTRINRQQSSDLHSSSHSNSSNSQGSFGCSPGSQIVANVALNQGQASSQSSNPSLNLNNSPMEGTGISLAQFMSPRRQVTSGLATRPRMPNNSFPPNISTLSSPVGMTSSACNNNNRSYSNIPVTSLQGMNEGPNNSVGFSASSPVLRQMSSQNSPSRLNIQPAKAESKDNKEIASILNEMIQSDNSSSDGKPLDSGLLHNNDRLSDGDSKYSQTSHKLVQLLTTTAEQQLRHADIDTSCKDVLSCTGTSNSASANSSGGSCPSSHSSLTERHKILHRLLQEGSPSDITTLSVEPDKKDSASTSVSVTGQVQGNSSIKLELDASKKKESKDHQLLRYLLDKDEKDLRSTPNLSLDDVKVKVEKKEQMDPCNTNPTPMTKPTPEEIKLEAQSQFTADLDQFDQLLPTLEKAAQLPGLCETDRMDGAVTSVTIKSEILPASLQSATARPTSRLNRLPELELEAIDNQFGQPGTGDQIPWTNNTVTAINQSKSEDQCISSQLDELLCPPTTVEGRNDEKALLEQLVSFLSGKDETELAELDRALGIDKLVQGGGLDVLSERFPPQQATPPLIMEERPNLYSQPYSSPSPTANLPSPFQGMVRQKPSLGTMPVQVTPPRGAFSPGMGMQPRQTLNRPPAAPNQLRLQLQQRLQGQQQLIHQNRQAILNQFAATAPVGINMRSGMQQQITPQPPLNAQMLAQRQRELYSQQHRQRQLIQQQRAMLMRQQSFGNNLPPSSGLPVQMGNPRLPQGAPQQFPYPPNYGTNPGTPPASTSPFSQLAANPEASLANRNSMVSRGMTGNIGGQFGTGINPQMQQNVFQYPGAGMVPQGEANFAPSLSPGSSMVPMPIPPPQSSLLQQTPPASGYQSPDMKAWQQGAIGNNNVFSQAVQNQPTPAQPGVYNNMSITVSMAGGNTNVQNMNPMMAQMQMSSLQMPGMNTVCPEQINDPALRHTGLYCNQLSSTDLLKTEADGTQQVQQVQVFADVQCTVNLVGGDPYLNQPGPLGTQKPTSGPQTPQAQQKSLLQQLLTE
Sequence of Steroidogenic factor 1 (Homo sapiens) (Q13285 whole entry, looked up): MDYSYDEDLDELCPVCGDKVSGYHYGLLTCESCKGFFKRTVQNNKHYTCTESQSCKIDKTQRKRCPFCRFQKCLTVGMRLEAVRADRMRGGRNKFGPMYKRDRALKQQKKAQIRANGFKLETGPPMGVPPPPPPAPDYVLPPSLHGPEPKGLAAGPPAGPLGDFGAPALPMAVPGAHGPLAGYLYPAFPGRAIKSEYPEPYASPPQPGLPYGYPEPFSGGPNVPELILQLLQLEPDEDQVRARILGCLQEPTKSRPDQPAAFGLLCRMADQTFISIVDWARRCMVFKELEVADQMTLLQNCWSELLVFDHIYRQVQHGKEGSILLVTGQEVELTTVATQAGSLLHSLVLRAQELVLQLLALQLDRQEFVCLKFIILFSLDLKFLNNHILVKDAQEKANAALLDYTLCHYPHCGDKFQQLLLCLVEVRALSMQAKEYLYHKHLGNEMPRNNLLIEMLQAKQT
Sequence of Nuclear receptor coactivator 2 (Homo sapiens) (Q15596 whole entry, looked up, the tested form may be a part): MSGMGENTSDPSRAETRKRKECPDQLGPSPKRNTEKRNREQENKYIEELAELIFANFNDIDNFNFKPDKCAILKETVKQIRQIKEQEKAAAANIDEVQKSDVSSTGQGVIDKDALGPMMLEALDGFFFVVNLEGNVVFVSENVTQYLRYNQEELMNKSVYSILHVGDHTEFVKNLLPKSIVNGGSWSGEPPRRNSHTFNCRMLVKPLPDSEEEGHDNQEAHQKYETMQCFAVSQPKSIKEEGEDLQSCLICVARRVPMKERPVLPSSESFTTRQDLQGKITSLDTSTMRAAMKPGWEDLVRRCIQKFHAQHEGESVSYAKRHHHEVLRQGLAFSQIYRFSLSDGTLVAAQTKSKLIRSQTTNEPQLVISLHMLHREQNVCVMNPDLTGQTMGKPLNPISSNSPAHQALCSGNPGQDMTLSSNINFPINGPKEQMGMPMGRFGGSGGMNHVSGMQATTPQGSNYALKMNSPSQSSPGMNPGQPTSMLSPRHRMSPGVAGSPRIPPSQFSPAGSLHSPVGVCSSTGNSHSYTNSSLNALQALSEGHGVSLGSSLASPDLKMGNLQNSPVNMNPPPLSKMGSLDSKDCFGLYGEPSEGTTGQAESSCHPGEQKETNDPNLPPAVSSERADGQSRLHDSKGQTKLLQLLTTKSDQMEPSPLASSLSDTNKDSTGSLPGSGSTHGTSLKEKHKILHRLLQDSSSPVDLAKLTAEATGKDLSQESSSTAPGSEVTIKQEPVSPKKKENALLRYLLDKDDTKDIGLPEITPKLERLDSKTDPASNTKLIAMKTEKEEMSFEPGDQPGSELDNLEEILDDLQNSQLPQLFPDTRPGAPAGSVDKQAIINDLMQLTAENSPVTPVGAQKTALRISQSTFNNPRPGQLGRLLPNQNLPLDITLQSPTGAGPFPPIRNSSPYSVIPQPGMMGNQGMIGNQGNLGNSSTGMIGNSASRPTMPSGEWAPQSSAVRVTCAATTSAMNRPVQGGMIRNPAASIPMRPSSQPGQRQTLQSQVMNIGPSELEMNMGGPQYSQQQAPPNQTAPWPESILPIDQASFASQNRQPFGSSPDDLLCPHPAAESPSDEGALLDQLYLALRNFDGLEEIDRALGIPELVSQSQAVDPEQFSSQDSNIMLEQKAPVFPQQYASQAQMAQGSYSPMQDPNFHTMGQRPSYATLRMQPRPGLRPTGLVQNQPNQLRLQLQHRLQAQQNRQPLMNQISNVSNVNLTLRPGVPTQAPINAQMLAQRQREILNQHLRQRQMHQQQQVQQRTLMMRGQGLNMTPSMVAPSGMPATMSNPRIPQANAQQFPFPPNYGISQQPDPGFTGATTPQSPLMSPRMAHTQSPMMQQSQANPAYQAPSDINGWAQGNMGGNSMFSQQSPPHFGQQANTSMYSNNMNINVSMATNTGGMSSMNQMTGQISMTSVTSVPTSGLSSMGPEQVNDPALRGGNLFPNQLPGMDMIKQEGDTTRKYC
Sequence of Nuclear receptor coactivator 3 (Homo sapiens) (Q9Y6Q9 whole entry, looked up, the tested form may be a part): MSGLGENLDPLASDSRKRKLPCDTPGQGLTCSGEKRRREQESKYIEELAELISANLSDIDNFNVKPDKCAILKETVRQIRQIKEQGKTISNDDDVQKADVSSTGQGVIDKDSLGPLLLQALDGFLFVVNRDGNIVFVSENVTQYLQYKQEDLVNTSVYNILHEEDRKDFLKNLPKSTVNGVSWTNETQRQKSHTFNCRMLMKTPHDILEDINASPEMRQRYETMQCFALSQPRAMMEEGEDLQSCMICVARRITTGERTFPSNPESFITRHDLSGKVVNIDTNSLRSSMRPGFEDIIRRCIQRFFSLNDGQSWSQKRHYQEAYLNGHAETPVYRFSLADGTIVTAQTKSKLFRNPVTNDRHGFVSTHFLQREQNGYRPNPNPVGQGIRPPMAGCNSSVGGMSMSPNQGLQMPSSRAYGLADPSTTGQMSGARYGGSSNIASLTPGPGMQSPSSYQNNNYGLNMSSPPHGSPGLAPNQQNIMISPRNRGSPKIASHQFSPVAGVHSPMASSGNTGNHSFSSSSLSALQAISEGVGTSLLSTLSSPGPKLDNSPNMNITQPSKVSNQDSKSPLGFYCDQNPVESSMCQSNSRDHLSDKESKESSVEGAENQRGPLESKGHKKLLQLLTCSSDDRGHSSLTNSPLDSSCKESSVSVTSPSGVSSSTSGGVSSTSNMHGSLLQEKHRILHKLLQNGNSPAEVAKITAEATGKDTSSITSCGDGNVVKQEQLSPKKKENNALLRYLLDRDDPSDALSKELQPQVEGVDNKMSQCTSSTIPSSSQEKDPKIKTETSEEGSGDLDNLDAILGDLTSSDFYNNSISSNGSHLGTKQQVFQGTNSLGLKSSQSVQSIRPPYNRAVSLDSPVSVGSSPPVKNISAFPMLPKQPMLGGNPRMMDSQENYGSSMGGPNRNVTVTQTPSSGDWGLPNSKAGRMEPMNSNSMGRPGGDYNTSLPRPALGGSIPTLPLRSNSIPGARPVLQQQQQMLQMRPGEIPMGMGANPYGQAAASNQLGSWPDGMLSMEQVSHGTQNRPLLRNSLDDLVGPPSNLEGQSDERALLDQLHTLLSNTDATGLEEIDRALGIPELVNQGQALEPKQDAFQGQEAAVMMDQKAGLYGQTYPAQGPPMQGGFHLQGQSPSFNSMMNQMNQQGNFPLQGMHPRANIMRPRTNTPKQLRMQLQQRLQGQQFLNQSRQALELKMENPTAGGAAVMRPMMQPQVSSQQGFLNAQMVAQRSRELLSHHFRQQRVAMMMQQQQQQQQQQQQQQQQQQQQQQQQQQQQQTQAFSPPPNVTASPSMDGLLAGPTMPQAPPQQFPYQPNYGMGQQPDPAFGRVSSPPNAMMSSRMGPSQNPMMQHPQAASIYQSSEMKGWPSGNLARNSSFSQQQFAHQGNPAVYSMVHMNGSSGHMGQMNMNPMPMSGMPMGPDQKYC

On to `CC(=O)OC1CC2OC3C=C(C)CCC3(C)C1(C)C21CO1` (stereo not drawn), for which the inhibition in experiment [1] was 98.2% (active); in experiment [2] it was 95.5% (active); in experiment [3], 94.2% (active); in experiment [4] it was 95.1% (active); in experiment [5], 95.2% (active); in experiment [6], 111% (active). Moreover, the inhibition in [7] was 98% (active); in experiment [8] it was 96.8% (active); in experiment [9], 82.5% (active); in experiment [10], 76.1% (active).

Take `CC[n+]1c(/C=C/N(C)c2ccccc2)sc2ccc(Cl)cc21`: the inhibition in experiment [1] is 28.9%; in experiment [2], 46.1% (active); in experiment [3] it was 30.4%; in experiment [4] it was 48.8% (active); in [5], 23.7%; in experiment [6], 83.7% (active). Moreover, the values for the inhibition in experiment [7] and in experiment [8] were 73.4% (active) and 75% (active), respectively.

With `CC1=CC2OC3CC4OC(=O)C=CC=CC(C(C)O)OCC(O)C(C)CC(=O)OCC2(CC1O)C4(C)C31CO1` (stereo not drawn), the inhibition in experiment [1] was 98.7% (active); in experiment [2] it was 98.2% (active); in experiment [3], 97.4% (active); in [4], 97.9% (active); in [5] it was 96.3% (active); in [6], 108% (active). Also, the inhibition in [7] was 96% (active); in experiment [8], 97.5% (active); in experiment [9] it was 79.8% (active); in experiment [10] it was 70.1% (active).

For `CC1=CC2OC3CC4OC(=O)C=CC=CC(C(C)O)OCC(O)C5(C)OC5C(=O)OCC2(CC1O)C4(C)C31CO1` (stereo not drawn), the inhibition in experiment [1] is 98.6% (active); in [2], 96.2% (active); in experiment [3], 96.5% (active); in experiment [4] it was 95.1% (active); in experiment [5], 94.8% (active); in experiment [6], 108% (active). The inhibition is 96.5% (active) in [7], 96.2% (active) in [8], 82.1% (active) in [9] and 73.5% (active) in [10].

In the case of `O=C1NC2C(O)C(O)C(O)C(O)C2c2cc3c(c(O)c21)OCO3` (stereo not drawn), the inhibition is 97.3% (active) in [1]; 96% (active) in experiment [2]; 93.4% (active) in experiment [3]; 95% (active) in experiment [4]; 96.4% (active) in experiment [5]; 109% (active) in experiment [6]. For the same molecule, the inhibition is 97.7% (active) in experiment [7], 98.6% (active) in experiment [8], 79.7% (active) in experiment [9] and 75.7% (active) in [10].

The values are drawn from PubChem BioAssay.
